# VACV Venus inh: vaccinia inhibition (Venus reporter). Vaccinia virus Venus reporter expression, fluorescence. Potency, µM (doses to about 36.5 µM), most hits filed as inhibitors. 330,000 compounds, 0.46% hits; calls by dose curve; tested in A549 cells; further: nearly all actives have a fitted effect of over 30% in size
# HCV inhibitor: blocks hepatitis C virus | Huh7.5.1 HCVcc-Cre infection, luciferase reporter, 44 h | Potency, µM (doses to about 41.8 µM), hits mostly inhibitors | 340,000 compounds, 3.4% hits | AID 651820; active means well fitted inhibition curve with a large enough effect; inconclusive means small, poorly fitted or top-dose-only effect, or another doubt; inactive means no such curve, though single readings can be large or run the other way
#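 Seed cells (1,000/well) for 4 h; treat with compound and infect with HCVcc-Cre, moi about 0.5. Incubate 44 h, then detect luciferase activity.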
# VACV mCherry inh: inhibitors of vaccinia virus infection (mCherry reporter signal); Vaccinia virus mCherry reporter infection, fluorescence; Potency, µM (titrated, usually from 36.5 µM), most hits filed as inhibitors; 310,000 compounds, 0.63% hits; calls by dose curve; tested in A549 cells; further: nearly all actives have a fitted effect of over 35% in size
# Hits are given with their value; . = inactive; ? = inconclusive; / = not tested or not shown; ! = not active in a repeat; [ ] = remark or other dose. The list is not random: actives were taken first. Their share in the collection is about 3.3%.
SMILES,VACV Venus inh,HCV inhibitor,VACV mCherry inh
COc1ccc(-c2cc(C)cc3c2OC(CNC(=O)/C=C/c2ccncc2)C3)nn1 (stereo not drawn),.,/,.
COc1cc(CN2CCCCC2C(=O)Nc2ccc(Oc3ccccc3)nc2)ccc1O (stereo not drawn),.,.,.
CCCN(C(=O)c1cc2c(Cl)nc3ccccc3c2s1)c1cccc(C)c1,.,/,.
C=CCC[C@H](Cc1ccc(F)cc1)C(=O)OC[C@@H](C)NC(=O)[C@H](CC=C)CC(=O)NCCO,.,?,.
CC(C)C(NS(C)(=O)=O)c1nnc2n1CCN(Cc1cccc3ncccc13)CC2 (stereo not drawn),.,/,.
O=C1/C(=C/c2ccccn2)COc2ccccc21,.,.,.
CCn1c(-c2ccccc2Cl)nn(CC(=O)Nc2cc(Cl)ccc2Cl)c1=S,.,13µM,.[1.46 µM]
CC(=O)N(C(C)=O)c1ncc2c([nH]c3ccccc32)c1C#N,?,.,11.2µM
Cc1cccc(N(C)C(CNS(=O)(=O)c2ccccc2)c2ccccc2)c1 (stereo not drawn),.,/,.
CN(Cc1cccs1)C(=O)c1ccc(S(=O)(=O)NCc2ccco2)cc1,/,.,/
CCOc1cccc(N2CCN(CCNC(=O)Nc3ccc(C)cc3)CC2)c1C,/,13µM,/
O=C1COc2ccc(-c3csc(NCC4CCCO4)n3)cc2N1 (stereo not drawn),.,?,.
O=c1[nH]cnc2c1cnn2Cc1ccccc1Cl,/,.,/
CCN(CC)CCNC(=O)CSc1nc2nc(C)c(Cc3ccccc3)c(C)n2n1,.,/,.
Cc1cccc(C)c1NC(=O)CCSCCc1ccccn1,.,/,.
CCN1CCCC1CNCc1cc2ccc(SC)cc2nc1-c1cc(OC)ccc1OC (stereo not drawn),.,/,.
O=C(CN1C(=O)c2cccc3cccc1c23)NCc1ccc2c(c1)OCO2,/,.,/
Cn1c2ccccc2c2cc(/C=N/NC(=O)c3ccc(O)cc3O)ccc21,/,.,/
CCCCCCCCCCOC(=O)Cn1c(COc2ccccc2C)[n+](C)c2ccccc21,28µM,?,?
Cc1ccc(Nc2nc(N3CCOCC3)c3ccccc3n2)cc1,?,?,.[1.46 µM]
CC(=O)N1CCc2cc(S(=O)(=O)Nc3cccc(C(F)(F)F)c3)ccc21,?,12.6µM,?
COc1cccc(CN(C)C(=O)c2cnn(-c3ncc4c(n3)-c3ccccc3CCC4)c2C)c1,.,/,?
CCOC(=O)C1(CCOc2ccccc2)CCN(Cc2ccccc2O)CC1,.,?,.
Cc1cccc(CNc2ncncc2-c2cccc(C#N)c2)c1,.,/,.
COc1cc(/C=N/Nc2ccccc2)ccc1O,.,.,.
SMILES,VACV Venus inh,HCV inhibitor,VACV mCherry inh
CCC(=O)Nc1ccc(S(=O)(=O)NCc2cccn2Cc2cccc(C)c2)cc1,.,/,.
Cc1c(-c2ccc(Cl)cc2)c(=O)oc2c(CN3CCOCC3)c(O)ccc12,.[7.34 µM],/,.[7.34 µM]
Cc1nn(-c2ccccc2)c(C)c1CN(C)C(=O)c1ccc(S(=O)(=O)NCc2ccco2)cc1,/,14µM,/
COc1cccc(C=NNC(=O)c2ccncc2)c1O,?,?,1.6µM
CN1CCN(C2Cc3cc(F)ccc3Sc3ccc(Cl)cc32)CC1 (stereo not drawn),/,.,/
Cc1cc(NCCN2CCOCC2)n2nc(C)c(-c3ccc(Cl)cc3)c2n1,.,10µM,/
CC(=O)C1C(N2CC2)CC2C3CCC4=CC(=O)CCC4(C)C3CCC21C (stereo not drawn),?,0.562µM,.
CCOc1ccc(CNC(=O)C2CCN(S(=O)(=O)c3cn(C)cn3)CC2)cc1OC,.,/,.
O=C(COC(=O)c1cc(Cl)ccc1Cl)Nc1ccc2[nH]c(=O)[nH]c2c1,.,.,.
COc1ccc(S(=O)(=O)N2CCCC2CNC(=O)c2cccc(OC)c2)cc1 (stereo not drawn),.,.,.
Cc1cccc(OCCCCCN2CCOCC2)c1,.,.,.
COc1cc(CNc2ccc(C(=O)O)cc2)cc(Br)c1OCC(=O)NC(C)(C)C,.,.,.
COc1ccc(C(=O)CCC(=O)N2CCN(c3cc(C)ccc3C)CC2)cc1,/,10µM,/
COc1cc2cncnc2cc1OCCCCC(N)=O,.,/,.
CCOc1ccc2nc(N(CCN(C)C)C(=O)c3ccc4c(c3)CCCC4)sc2c1,.,?,.
O=C(NCc1ccc2c(c1)OCO2)c1cc(-c2ccccn2)nc2ccccc12,.,10µM,.
CN(C)c1ccc(N2C(=NC(=O)CCC3CCCC3)SC3CS(=O)(=O)CC32)cc1 (stereo not drawn),.,.,.
CC(C)(C)n1nnnc1C(c1cc2ccccc2o1)N(Cc1ccccc1)Cc1ccccc1 (stereo not drawn),.,/,?
COc1cc(NC(=S)NC(=O)c2ccccc2C)ccc1NC(=O)c1cccs1,.,2µM,?
O=c1c2cc3c(cc2nc2sc(Nc4ccc(F)c(Cl)c4)nn12)OCO3,.,/,.
Cc1ccc(Nc2cc(C)nc3ccccc23)c(C)c1,.,32µM,.
COc1ccc(CN(Cc2ccccc2)C(C)=O)cc1COc1ccc(NC(C)=O)cc1,.,/,.
